Measurements from PubChem BioAssay AID720519 (National Center for Advancing Translational Sciences (NCATS), 2013).
Records with an inconclusive call do not appear. The call rests on the fitted dose curve; in most records, active means well fitted activation curve with a large enough effect; inconclusive means small, poorly fitted or top-dose-only effect; inactive means flat fitted curve, though single readings scatter.

test: qHTS for Inhibitors of Cell Surface uPA Generation: Confirmatory Assay for Cherry-picked Compounds; conditions: cell surface uPA activity generation, qHTS confirmation; series mostly up to 115 µM; inhibition: at the top concentration; further: 0% is about no effect
Method in brief: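 RAW 264.7 cells at 4000/well, incubated overnight, then treated with compounds. After 24 h at 37 C, viability was read by ATPlite luminescence. An increase in signal indicates blocked uPA-dependent LF entry.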

inhibition, inactive:
N#Cc1cccc(NC(=O)Cn2cnc(S(=O)(=O)N3CCOCC3)c2)c1 -0.879%
CC(=O)c1ccc2c(c1)c1ccccc1n2CC(C)C -0.0624%
COc1ccc(OC)c(NC(=O)C2CC2c2ccccc2)c1 (centres undefined) -2.61%
CCN(C(=O)c1c(C)noc1C)c1c(N)n(Cc2ccccc2)c(=O)[nH]c1=O -0.453%
Cc1oc(-c2ccccc2F)nc1CS(=O)CC(=O)NCc1ccc(F)cc1 (centres undefined) -1.82%
COc1cc(C2NC(=O)NC(C)=C2C(=O)OCC2CCCCC2)ccc1O (centres undefined) -0.323%
CCOc1ccc(NS(=O)(=O)c2ccc(C(=O)N3CCC3)cc2)cc1 -1.37%
COc1ccc(C2=NS(=O)(=O)N(C)C(C(=O)NCc3ccccn3)=C2)cc1 -2.51%
O=C(CNC(=O)c1ccc(Br)o1)NNC(=O)c1ccccc1 -1.22%
Cc1cccc(N2CCN(Cc3ccc(Br)o3)CC2)c1C 1.91%
Cc1ccccc1C(=O)NCC(=O)Nc1ccc(C)c(S(=O)(=O)N2CCCCCC2)c1 -3.15%
CCCCOc1ccc(S(=O)(=O)N2CCCCC2)cc1 -1.94%
CCC(NC(=S)NCc1ccc(F)cc1)c1ccccc1 (centres undefined) -0.172%
COc1ccc(N2CCN(C3CCN(S(=O)(=O)c4ccc(F)cc4)CC3)CC2)cc1 -1.08%
Cc1ccc(S(=O)(=O)NCC(=O)OC(C)C(=O)NCc2ccc3c(c2)OCO3)cc1 (centres undefined) -1.17%
CCOc1ccc(Cl)cc1/C=N/NC(=O)c1ccccc1 -0.983%
Cc1cccc(Nc2ccc(NCc3ccccc3)nn2)c1 -2.68%
O=C(/C=C/c1cccc(Oc2ccccc2)c1)N1CCOCC1 0.233%
COc1cc(/C=N/NC(=O)Cc2csc(C)n2)ccc1OCC(C)C -0.993%
COc1ccccc1C(=O)NCc1ccccc1 -2.97%
CCCNC(=O)COc1coc(CN2CCN(c3ccccc3OC)CC2)cc1=O -0.726%
CCc1cc(CC)c(/C=N/NC(N)=O)c(CC)c1 -1.12%
CC(C)(C)OC(=O)NCCCCCNC(=O)c1[nH]cnc1C(=O)Nc1ccc(Cl)cc1 -1.98%
COc1ccccc1NC(=O)Cn1ncc2c1-c1ccccc1OC2 -1.12%
CS(=O)(=O)c1ccc(Cl)c(NC(=O)COC(=O)CNC(=O)c2cccs2)c1 -0.838%
C[N+]1(CC(O)c2ccccc2)CCCCCC1 (centres undefined) -0.146%
C=CCn1c(SCCN2C(=O)c3ccccc3C2=O)nc2scc(-c3ccc(F)cc3)c2c1=O 5.25%
CC1CCCN(S(=O)(=O)c2cccc([N+](=O)[O-])c2)C1 (centres undefined) 0.952%
Cc1cc(-c2ccccc2)nc(N/N=C/c2ccc(N(C)C)cc2)n1 -2.59%
CCN(CC)c1c([N+](=O)[O-])c(=O)sc2ccccc12 -1.46%
Cc1cccc(CNc2ccc(C(CC(N)=O)NC(=O)c3cccc(Br)c3)cc2[N+](=O)[O-])c1 (centres undefined) -0.0467%
Cc1cc(/C=N/NC(=O)c2ccccc2F)c(C)n1-c1ccccc1 -1.81%
COC(=O)COc1cc2ccccc2cc1C(=O)Nc1ccccc1 -0.876%
Cc1ccccc1OCCC(=O)NNC(=O)c1ccccc1F -0.751%
Cc1ccc(NC(=O)CCCn2c(=S)[nH]c3ccsc3c2=O)cc1C 1.66%
COc1cccc2c1Oc1ncccc1N(C(=O)CCC(=O)NCc1ccc(C)cc1)C2 -1.4%
Cc1nc2ccc(Br)cn2c1C(=O)N/N=C\c1ccccc1Cl 0.471%
CCOc1cc(/C=C(\C#N)C(=O)NCc2cccnc2)ccc1O -2.42%
O=C(CSc1ccc([N+](=O)[O-])cn1)Nc1nccs1 -1.37%
